Results published in PubChem BioAssay.
Calls of active or inactive are those of the source.

Assay: CREB reporter modulators under forskolin, primary screen, cell-based, PC12, CRE-LacZ reporter, forskolin-stimulated (AID 1146);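 note: beta-galactosidase reporter signal reflecting CREB driven transcription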
Details: luminescence, 4.5 h, higher = more signal, called active from +8 up or from −8 down

Row | SMILES | z-score
1 | CCCCN1CC=CC23O[C@@H]4C=CCOC(=O)[C@@H]4[C@H]2C(=O)N(CCO)[C@@H]3C1=O (stereo not given in full) | 0.113 (inactive)
2 | C=CC[C@@]12N=C(c3ccc(OCCCO)cc3)O[C@@H]1c1ccccc1N(Cc1ccccc1)C2=O | -1.66 (inactive)
3 | COCCOC(=O)N1C(=O)[C@@]2(c3cc(C#CCC(C(=O)OC)C(=O)OC)ccc31)[C@H](C(N)=O)[C@H]1C(=O)O[C@H](c3ccccc3)[C@H](c3ccccc3)N1[C@@H]2c1ccc(OCCO)cc1 | -0.372 (inactive)
4 | CCOC(=O)C1=C(C(=O)OCC)N(S(=O)(=O)CC[Si](C)(C)C)[C@H](c2ccccc2)CC1 | 0.207 (inactive)
5 | COC(=O)C1=CC(CCCO)=CC(c2ccc(CN3CCCC3)cc2)N(Cc2sc3ccccc3c2Cl)C=C1C(=O)OC (stereo not given) | -1.74 (inactive)
6 | C=CCNC(=O)[C@@H]1[C@H]2C(=O)O[C@H](c3ccccc3)[C@H](c3ccccc3)N2[C@H](c2ccc(O)cc2)[C@@]12C(=O)Nc1ccc(C#CC3(O)CCCCCC3)cc12 | -0.361 (inactive)
7 | NC(=O)NCC#Cc1ccc2c(c1)[C@]1(C(=O)N2)[C@H](C(=O)Nc2nc3ccccc3s2)[C@H]2C(=O)O[C@H](c3ccccc3)[C@H](c3ccccc3)N2[C@@H]1c1ccc(OCCO)cc1 | -0.199 (inactive)
8 | COCCOC(=O)N1C(=O)[C@@]2(c3cc(C#CC4(O)CCCCCC4)ccc31)[C@H](c1ccccc1OCCO)N1[C@H](c3ccccc3)[C@H](c3ccccc3)OC(=O)[C@H]1[C@@H]2C(=O)N1CCCCCCC1 | 0.881 (inactive)
9 | COCCOC(=O)N1C(=O)[C@@]2(c3cc(C#CCCO)ccc31)[C@H](C(=O)N1CCc3cc(OC)c(OC)cc3C1)[C@H]1C(=O)O[C@H](c3ccccc3)[C@H](c3ccccc3)N1[C@@H]2c1ccccc1OCCO | -0.251 (inactive)
10 | [N-]=[N+]=NCc1ccccc1[C@H]1OC(c2ccc(OCCCO)cc2)=N[C@@]1(Cc1ccccc1)C(=O)N1CCOCC1 | -0.227 (inactive)
11 | C=CCOC(=O)[C@H]1[C@@H]2C(=O)O[C@@H](c3ccccc3)[C@@H](c3ccccc3)N2[C@@H](c2ccc(OCCOC(=O)[C@@H]3C[C@@H]4C(=O)N[C@@H](CC(C)C)C(=O)N4[C@@H]3c3ccc(O)cc3)cc2)[C@]12C(=O)Nc1ccc(I)cc12 | 0.318 (inactive)
12 | COCCOC(=O)N1C(=O)[C@@]2(c3cc(C#CCC(C(=O)OC)C(=O)OC)ccc31)[C@H](C(=O)N1CCc3cc(OC)c(OC)cc3C1)[C@H]1C(=O)O[C@H](c3ccccc3)[C@H](c3ccccc3)N1[C@@H]2c1ccc(O)cc1 | -0.572 (inactive)
13 | O=C1c2ccccc2[C@@]2(Cc3ccccc3N(Cc3ccccc3)C2=O)[C@H](c2ccc(CO)cc2)N1Cc1ccccc1 | 0.806 (inactive)
14 | CN(C)CCCC[C@@H]1NC(=O)[C@@H]2C[C@H](C(=O)NCCCCCCNC(=O)CS)[C@H](c3cccc(OCCO)c3)N2C1=O | -0.995 (inactive)
15 | CCCC[C@H]1OB(O)C[C@H]2C1=C(COC)C[C@H]1C(=O)C=CC(=O)[C@H]12 | 6.12 (inactive)
16 | C=C(/C(=C/C[C@@H](OC(C)=O)c1ccccc1OCCO)c1cc(C(=O)OC)ccc1OC)C(C)C | -0.37 (inactive)
17 | C=C(CCCC)/C(=C/C[C@H](OC(C)=O)c1cccc(OCCO)c1)c1cc(C(=O)OC)ccc1OC | -0.834 (inactive)
18 | CN(C)CCCC[C@@H]1NC(=O)[C@@H]2C[C@H](C(=O)NCc3ccc(F)cc3)[C@H](c3ccc(O)cc3)N2C1=O | -0.636 (inactive)

Row | SMILES | z-score
19 | C=CCNC(=O)[C@@H]1[C@H]2C(=O)O[C@H](c3ccccc3)[C@H](c3ccccc3)N2[C@H](c2ccccc2OCCO)[C@@]12C(=O)N(C(=O)OCCOC)c1ccc(C#CCCO)cc12 | -0.466 (inactive)
20 | C=CCC(OC(C)=O)[C@@H]1[C@@H](N(Cc2cc3ccccc3o2)C(=O)c2ccc(-c3ccccc3)cc2)c2cc(OCCCO)ccc2N1C(=O)c1ccc2ccccc2n1 (stereo not given in full) | -0.531 (inactive)
21 | COc1ccc(C#Cc2ccc3c(c2)[C@]2(C(=O)N3)[C@H](C(=O)Nc3nc4ccccc4s3)[C@H]3C(=O)O[C@H](c4ccccc4)[C@H](c4ccccc4)N3[C@@H]2c2ccc(OCCO)cc2)cc1 | -0.545 (inactive)
22 | C=CCC(OC(C)=O)[C@@H]1[C@@H](N(Cc2cc3ccccc3o2)C(=O)Cc2ccc(OC)cc2)c2cc(OCCCO)ccc2N1C(=O)Cc1ccc(OC)cc1 (stereo not given in full) | -0.0385 (inactive)
23 | COCCOC(=O)N1C(=O)[C@@]2(c3cc(C#CC4(O)CCCCCC4)ccc31)[C@H](C(=O)NC[C@H](O)c1ccccc1)[C@H]1C(=O)O[C@H](c3ccccc3)[C@H](c3ccccc3)N1[C@@H]2c1ccc(O)cc1 | 0.0418 (inactive)
24 | Cc1c(NC(=O)/C(C#N)=C/c2ccc(Cl)cc2)c(=O)n(-c2ccccc2)n1C | -1.64 (inactive)
25 | CCCC=C(CCC)[C@@H](NS(=O)(=O)c1ccc(Cl)cc1)c1ccccc1 | 0.261 (inactive)
26 | CN(C)CCCNC(=O)[C@@]1(Cc2ccccc2I)c2ccccc2C(=O)N(Cc2ccccc2)[C@H]1c1ccc(CO)cc1 | 2.56 (inactive)
27 | CCOC(=O)C[C@H]1[C@H](OC(=O)c2ccc(-c3ccccc3)cc2)[C@@H](NC(=O)c2ccc3ccccc3c2)c2cc(OCCCO)ccc2N1C(=O)c1ccccc1 | 1.09 (inactive)
28 | C=C(CCCC)C(=O)CC[C@H](OC(=O)c1cccnc1)c1ccc(CO)o1 | 0.484 (inactive)
29 | COc1ccc(C#Cc2ccc3c(c2)[C@]2(C(=O)N3)[C@H](c3ccc(OCCO)cc3)N3[C@H](c4ccccc4)[C@H](c4ccccc4)OC(=O)[C@H]3[C@@H]2C(=O)O)cc1 | 3.52 (inactive)
30 | COC(=O)[C@@]1(Cc2ccc(F)cc2)[C@H]2c3cc(C(=O)N(C)C)n(CCN4CCOCC4)c3C[C@H]2CN1C(=O)c1ccccc1 | 0.823 (inactive)
31 | CCCC[C@@H]1C[C@H]1[C@@H](NC(=O)c1ccc(C(F)(F)F)cc1)c1ccc(C(=O)OC)cc1 | -0.269 (inactive)
32 | COC(=O)[C@@]1(Cc2ccccc2)[C@@H]2[C@@H](CC(=O)[C@H]2CC(=O)C(=O)N(C)C)CN1C(=O)c1ccccc1 | 0.983 (inactive)
33 | COC(=O)[C@@]1(Cc2ccc(OC)cc2)[C@H]2c3cc(C(=O)N4CCCC4)n(CCc4ccc(OC)c(Br)c4)c3C[C@H]2CN1C(=O)c1ccccc1 | 0.132 (inactive)
34 | O=C1NC(=O)C2C1C=CC(C(O)c1cccc(O)c1)N2Nc1ccc(Cl)cc1Cl (stereo not given) | -0.45 (inactive)
35 | C=C(COC)C(=O)CC[C@@H](OC(C)=O)c1ccc(OCCO)cc1 | 8.41 (active)
